Screening data deposited in PubChem by National Center for Advancing Translational Sciences (NCATS).
Compounds with a hit are over-represented: about 19% of the library has one in this group of screens.
TDP1 cell CPT = growth inhibition of DT40 Tdp1-/-;hTDP1 cells with camptothecin (screen for TDP1 inhibitors). chicken DT40 Tdp1-/-;hTDP1 cells + 20 nM CPT, ATP luminescence, 48 h. Potency, µM (titrated, usually from 46.2 µM), for the others: at the highest dose activity change, negative = growth inhibition, hits mostly inhibitors. 12% of 420,000 active. AID 686979; further: nearly all actives have a fitted effect of over 55% in size
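Chicken DT40 Tdp1-/- cells stably complemented with human TDP1 were seeded at 400 cells/well in medium containing 20 nM camptothecin, exposed to pin-transferred compounds, and grown at 37 °C for at least 48 hr. Viability was read as ATP luminescence.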
KB-V1 MDR tox = KB-V1 MDR subline cytotoxicity. KB-V1 MDR cells viability, CellTiter-Glo, 72 h. Potency, µM (doses to about 46.1 µM), actives largely listed as cytotoxic. 3.4% of 400,000 active; further: nearly all actives have a fitted effect of over 60% in size
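KB-V1, DMEM (no phenol red) + 10% FBS; cpd pin-transferred, titration series; 72 h, 37 degrees C; CellTiter-Glo, luminescence. Data normalized, curve-fit.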
HT1080NT lethal = kills 2HG-producing HT-1080-NT fibrosarcoma cells; HT-1080-NT fibrosarcoma viability, CellTiter-Glo ATP luminescence, 48 h; Potency, µM (top dose mostly 46.1 µM), inactives show at the highest dose activity, negative = less viability, usual class: cytotoxic; 1.6% of 360,000 active;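 further: NT is the 2HG producing partner of a matched IDH1 knockdown line; 0% = DMSO-treated cells and -100% = media-only wells without cells; nearly all actives have a fitted effect of over 55% in size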
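Luminescent CellTiter-Glo readout after 48 hours of compound exposure at 37 degrees C defined viability of HT-1080-NT cells. Activity was normalized to DMSO wells and cell-free media wells; concentration-response curves were fitted and assigned curve classes.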
TDP1 cell noCPT = qHTS for Inhibitors of human tyrosyl-DNA phosphodiesterase 1 (TDP1): qHTS in cells in absence of CPT. DT40 Tdp1-/- hTDP1 cells, no CPT, ATP luminescence, 48 h. 15% of 420,000 active. Potency, µM (highest dose often 46.2 µM), inactives show top-dose activity change, negative = growth inhibition, most hits filed as inhibitors; further: nearly all actives have a fitted effect of over 55% in size
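Compound effects on proliferation are scored in DT40 Tdp1-/-;hTDP1 cells in the absence of CPT. ATP levels (CellTiter-Glo luminescence) are recorded after a ≥48 hr, 37 °C incubation.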
HT1080 IDH1KD tx = toxicity to HT-1080 IDH1 knockdown cells (counter line). HT-1080 IDH1 knockdown viability, ATP luminescence, 48 h. Potency, µM (doses to about 46.1 µM), without a hit: at the highest dose activity, negative = toxicity, most hits filed as cytotoxic. 2% of 360,000 active;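 further: 0% = DMSO wells and -100% = cell-free medium wells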
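In this qHTS, HT-1080 cells depleted of IDH1 are exposed for 48 h at 37 °C to compound titrations. Toxicity is scored from CellTiter-Glo luminescence, with DMSO as full viability and medium alone as none.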
KB-3-1 cytotox = kills parental KB-3-1 adenocarcinoma cells; KB-3-1 viability, CellTiter-Glo ATP luminescence, 72 h; Potency, µM (series often up to 46.1 µM), usual class: cytotoxic; 1.4% of 400,000 active; AID 1347075; further: nearly all actives have a fitted effect of over 60% in size
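Parental KB-3-1 adenocarcinoma cells in phenol-red-free DMEM with 10% FBS were pin-treated with compounds at several concentrations, incubated 72 h at 37 °C, and viability read by CellTiter-Glo luminescence; concentration-effect curves were fitted after normalization.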
An asterisk follows results filed as active; i = inactive; ? = inconclusive; · = no result shown; ! = not active in a repeat; [ ] = dose if it differs, or a comment. The call rests on the fitted dose curve; in most records, active means well fitted curve in the direction sought with a large enough effect; inconclusive means small, poorly fitted or top-dose-only effect, or another doubt; inactive means no such curve, though single readings can be large; an effect the other way counts as inactive or inconclusive. Unless noted, on the % scale 0 is the no-effect control and ±100 the full control effect; potency means the concentration at half of the fitted maximal effect.

SMILES | TDP1 cell CPT | KB-V1 MDR tox | HT1080NT lethal | TDP1 cell noCPT | HT1080 IDH1KD tx | KB-3-1 cytotox
CCN1CCCC1CNC(=O)CN(C)S(=O)(=O)c1ccc(Cl)cc1 (configuration not stated) | 8% | ? | 14% | -2% | 8% | i
O=C1c2ccccc2-c2nnc(-c3ccc(F)cc3)cc21 | ? | i | -4% | 9.2µM* | 10% | ?
CCN1CCN(c2ccc(S(=O)(=O)N3CCOCC3)cc2NC(=O)c2ccc(OCC(C)C)cc2)CC1 | ? | i | 2% | ? | 0% | i
CCc1ccc2nc(SCC(=O)N3CCCCC3)c(C#N)cc2c1 | ? | ? | -1% | ? | -14% | i
COc1cc([N+](=O)[O-])ccc1NC(=O)N1CCC2(CC1)Nc1cc(F)ccc1-n1cccc12 | ? | i | · | ? | · | i
COC(=O)CCNC(=O)N1CCN(c2nnc(C)c3c(C)n(-c4ccccc4)nc23)CC1 | -2% | i | · | -14% | · | i
CCn1cc(C(=O)N2CCN(c3cc(Cl)ccc3C)CC2)c2cc(OC)c(OC)cc2c1=O | 12µM* | i | · | ? | · | i
Cc1ccc(C)c(S(=O)(=O)N2CCCCC2CCNC(=O)C(=O)NCCc2ccco2)c1 (configuration not stated) | ? | i | -1% | ? | -5% | i
CCOC(=O)N1CCc2c(sc3c2c(=O)n(CCc2ccccc2)c(=O)n3Cc2ccc(C)cc2C)C1 | ? | · | · | 23µM* | · | ·
COc1ccccc1/C=C/C1(C(=O)NC2CCCC2)CC(=O)N1c1ccc(F)cc1 (configuration not stated) | 18µM* | ? | ? | ? | 8.2µM* | i
COc1ccc2nc(NC(=O)c3ccc(S(=O)(=O)N4CCC(C)CC4)cc3)sc2c1 | 3% | i | · | ? | · | i
Cc1ccc(-n2c(=O)c3ccc(C(=O)NCc4ccco4)cc3n(Cc3ccc(Cl)cc3)c2=O)cc1 | 18µM* | · | · | 6.5µM* | · | ·
O=C(COc1ccc(-n2ccnc2)cc1)Nc1cccc(Cl)c1 | ? | 5.8µM* | 0% | ? | -21% | ?
CCS(=O)(=O)c1nc(S(=O)(=O)c2ccc(C)cc2)c(NCc2ccccc2Cl)s1 | 16µM* | i | · | 10µM* | · | i
Cc1ccc(CNc2ncnc3sc(C(=O)N4CCC[C@H]4C(N)=O)c(C)c23)o1 | 0%[9.04 µM] | · | · | -29% | · | ·
Cn1cccc1/C=N/NC(N)=S | ? | i | 3% | 21µM* | 15% | i
CC1CCCCC1NC(=O)COC(=O)c1ccc([N+](=O)[O-])o1 (configuration not stated) | 10% | i | 7% | -10% | 2% | i
COc1ccc2c(c1)c(/C=N/Nc1nc3ccccc3[nH]1)c(C)n2C | 21µM* | i | ? | ? | ? | i
CCn1c(CSc2nc(C)cc(C)n2)nnc1SCC(=O)N1CCCc2ccccc21 | -16% | 21µM* | 7% | -24% | -3% | i
CC(C(=O)NC1CCCC1)N(C(=O)c1snc(C(N)=O)c1N)c1ccc2c(c1)OCCO2 (configuration not stated) | -19% | 16µM* | -1% | -29% | -4% | i
COc1ccc(Cl)cc1S(=O)(=O)N1CCN(Cc2cccc(F)c2)CC1 | ? | i | · | ? | · | i
COC(=O)Cn1cc(S(=O)(=O)NCc2ccc(C)cc2)c2cc([N+](=O)[O-])ccc21 | -23% | i | -5% | 10% | -5% | i
Cc1ccc(OC(C)C(=O)Nc2cc(C)on2)cc1 (configuration not stated) | -15% | i | 6% | 10% | 2% | i
Nc1ccn(C2OC(CO)C(O)C2O)c(=O)n1 (configuration not stated) | 0.016µM*! | · | · | 0.012µM*! | · | ·
O=C(Nc1cc(Sc2ccccn2)cc([N+](=O)[O-])c1)c1cccc(F)c1 | ? | 13µM* | -25% | ? | ? | 13µM*
SMILES | TDP1 cell CPT | KB-V1 MDR tox | HT1080NT lethal | TDP1 cell noCPT | HT1080 IDH1KD tx | KB-3-1 cytotox
CC(=O)Nc1ccc(S(=O)(=O)N2CCN(c3cc4c(cc3[N+](=O)[O-])n(C)c(=O)n4C)CC2)cc1 | ? | i | -11% | 18µM* | ? | i
NC[C@@H]1O[C@H](C23CC4CC(CC(C4)C2)C3)Cc2c1ccc(O)c2O | 23µM* | ? | ? | 23µM* | ? | ?
O=C(N/N=C/c1ccccc1O)C1SCCCS1 | 12µM* | i | ? | 6.5µM* | 16µM* | ?
COc1ccccc1-c1nc(SCC(=O)Nc2ccccc2F)n[nH]1 | ? | ? | -16% | ? | ? | ?
O=C(Oc1cc(=O)oc2ccccc12)c1ccccc1 | 2.6µM* | i | 16µM* | 2.3µM* | 16µM* | 5.2µM*
Cc1ccc(NC(=O)COC(=O)CCOc2ccccc2C)cc1 | 2% | i | 2% | 1% | -1% | i
Nc1ccn([C@H]2CC[C@@H](CO)O2)c(=O)n1 | 7.5µM* | i | 15% | 11µM* | -1% | i
COc1ccc(-n2nnnc2SCC(=O)c2cccc(OC)c2)cc1 | ? | i | 22µM* | ? | -3%[9.24 µM] | i
Cc1cc(C)n(-c2ccc(C(=O)OCC(=O)Nc3ccc(S(=O)(=O)N4CCCCC4)cc3)cc2)n1 | 23µM* | i | 0% | ? | 1% | i
CSc1nc2ccc(NC(=O)COc3ccccc3F)cc2s1 | -14% | i | 2% | ? | 0% | i
Cc1ccc2[nH]c(=O)c(CN(Cc3ccccc3)Cc3nnnn3C3CCCC3)cc2c1 | 21µM* | 23µM* | 5% | ? | -4% | i
Cc1ccc(-c2cc(C(=O)N3CCOCC3)c3ccccc3n2)o1 | ? | i | ? | 18µM* | ? | i
